Experimental data from ChEMBL document CHEMBL3988442, “University of Dundee, Small-Polar-MMV Screening Library” (2021).
For some assays here: Measured potencies and affinities stand elsewhere.

Experiments:
Set-up in all cases: scale not given: direction of the effect not stated beside the values
[1] = target: Protein translocase subunit SecA (Escherichia coli (strain K12)) (UniProt P10408); assay: Assay to Identify E. coli SecA ATPase Inhibitors; format: functional; settings: 30 µM
[2] = target: T1, Ubiquitin-activating enzyme e1, putative (Leishmania donovani (strain BPK282A1)) (UniProt E9BSI1); assay: Leishmania donovani Ubiquitin Activating Enzyme (LdE1); format: functional; settings: 30 µM
T1 sequence (whole entry): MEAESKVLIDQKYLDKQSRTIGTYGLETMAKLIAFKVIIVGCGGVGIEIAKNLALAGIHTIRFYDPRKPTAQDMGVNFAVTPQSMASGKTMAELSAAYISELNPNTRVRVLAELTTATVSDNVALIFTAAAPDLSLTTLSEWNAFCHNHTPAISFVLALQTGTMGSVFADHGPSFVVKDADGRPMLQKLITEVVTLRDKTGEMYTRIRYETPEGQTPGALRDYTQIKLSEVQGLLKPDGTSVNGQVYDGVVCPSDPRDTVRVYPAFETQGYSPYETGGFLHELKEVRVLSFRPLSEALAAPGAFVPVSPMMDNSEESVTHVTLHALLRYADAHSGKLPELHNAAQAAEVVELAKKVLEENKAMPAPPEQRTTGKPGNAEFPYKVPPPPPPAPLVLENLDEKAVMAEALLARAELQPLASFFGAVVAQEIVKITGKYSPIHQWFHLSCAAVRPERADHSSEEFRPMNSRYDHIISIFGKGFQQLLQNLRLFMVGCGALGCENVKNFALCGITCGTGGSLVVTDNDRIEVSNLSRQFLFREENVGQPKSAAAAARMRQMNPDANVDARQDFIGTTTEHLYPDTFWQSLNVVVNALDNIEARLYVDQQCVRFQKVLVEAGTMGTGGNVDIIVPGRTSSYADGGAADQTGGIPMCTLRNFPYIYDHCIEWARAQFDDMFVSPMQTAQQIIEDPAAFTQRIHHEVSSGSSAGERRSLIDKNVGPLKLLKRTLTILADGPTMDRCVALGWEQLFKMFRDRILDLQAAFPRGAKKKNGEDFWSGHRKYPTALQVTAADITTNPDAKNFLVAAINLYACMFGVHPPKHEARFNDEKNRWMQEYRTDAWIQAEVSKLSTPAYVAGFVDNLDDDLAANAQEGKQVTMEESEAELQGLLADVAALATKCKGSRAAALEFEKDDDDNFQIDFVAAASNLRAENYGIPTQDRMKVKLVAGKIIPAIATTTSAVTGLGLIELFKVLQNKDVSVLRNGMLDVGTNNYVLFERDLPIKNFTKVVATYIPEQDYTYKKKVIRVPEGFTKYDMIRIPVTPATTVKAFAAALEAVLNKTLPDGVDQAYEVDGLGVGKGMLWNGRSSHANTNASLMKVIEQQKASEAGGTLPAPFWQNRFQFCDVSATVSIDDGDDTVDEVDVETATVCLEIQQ

[3] = target: AMP-activated protein kinase, AMPK (Homo sapiens) (UniProt P54646+O43741+P54619+Q9UGJ0+Q9Y478+Q13131+Q9UGI9); assay: AMP-dependent Kinase enzyme assay. An in vitro enzyme assay that detects ADP turnover that is directly proportional to AMPK activity. This uses naive AMPK that is activated during the assay with MK-8722; format: functional; settings: 30 µM
[4] = target: Sialic acid-binding Ig-like lectin 9 (Homo sapiens) (UniProt Q9Y336); assay: Hs-Siglec9 ALPHAscreen SOP 20170721; settings: 10 µM
Sequence of Sialic acid-binding Ig-like lectin 9 (Homo sapiens) (Q9Y336 whole entry): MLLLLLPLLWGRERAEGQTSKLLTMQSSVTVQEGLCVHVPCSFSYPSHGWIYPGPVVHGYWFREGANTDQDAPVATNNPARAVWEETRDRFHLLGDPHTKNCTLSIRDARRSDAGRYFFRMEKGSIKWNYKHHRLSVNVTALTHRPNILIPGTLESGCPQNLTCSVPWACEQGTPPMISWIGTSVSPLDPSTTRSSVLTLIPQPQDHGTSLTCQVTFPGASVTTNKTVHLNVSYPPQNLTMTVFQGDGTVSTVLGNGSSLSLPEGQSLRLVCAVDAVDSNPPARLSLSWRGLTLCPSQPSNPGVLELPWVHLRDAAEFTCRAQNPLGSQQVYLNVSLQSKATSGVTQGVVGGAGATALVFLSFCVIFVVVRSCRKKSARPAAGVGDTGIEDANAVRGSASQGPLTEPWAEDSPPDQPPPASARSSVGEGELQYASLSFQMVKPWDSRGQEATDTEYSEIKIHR

Trypanosoma cruzi = assay: Trypanosoma cruzi phosphomannomutase and mannose-1-phosphate guanylyltransferase assay; format: functional; settings: 10 µM
[5] = target: T2, Arginase-2, mitochondrial (Homo sapiens) (UniProt P78540); assay: in vitro enzyme assay to detect the production of urea directly proportional to the activity of Arginase II; format: functional; settings: 33.3 µM; further: in the data most compounds retested in dose-response had high values
T2 sequence (whole entry): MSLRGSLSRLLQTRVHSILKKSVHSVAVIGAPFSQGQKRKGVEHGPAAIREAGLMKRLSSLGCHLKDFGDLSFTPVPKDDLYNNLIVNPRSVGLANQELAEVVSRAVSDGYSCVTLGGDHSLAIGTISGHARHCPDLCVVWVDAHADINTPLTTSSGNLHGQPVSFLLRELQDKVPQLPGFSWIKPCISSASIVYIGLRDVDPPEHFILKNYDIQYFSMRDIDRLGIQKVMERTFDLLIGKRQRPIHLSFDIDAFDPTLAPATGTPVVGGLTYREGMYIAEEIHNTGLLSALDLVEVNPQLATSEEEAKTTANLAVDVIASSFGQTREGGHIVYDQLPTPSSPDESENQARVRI

[6] = target: T3, Proteasome subunit beta (Trypanosoma cruzi) (UniProt O96673); assay: Trypanosoma cruzi proteasome chymotrypsin-like activity (TcProtChymo) assay.; further: in the data most compounds retested in dose-response had high values; format: functional; settings: 9.37 µM
T3 sequence (whole entry): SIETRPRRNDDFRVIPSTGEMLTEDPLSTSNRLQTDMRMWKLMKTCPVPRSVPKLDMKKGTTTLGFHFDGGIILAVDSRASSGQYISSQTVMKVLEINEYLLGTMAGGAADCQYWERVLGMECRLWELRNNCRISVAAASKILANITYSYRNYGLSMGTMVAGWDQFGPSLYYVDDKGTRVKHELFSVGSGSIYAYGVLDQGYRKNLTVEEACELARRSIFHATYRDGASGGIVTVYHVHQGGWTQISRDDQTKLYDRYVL

Homo sapiens = organism: Homo sapiens; assay: To identify inhibition of the IFN signalling (Jak-Stat) pathway via expression of an eGFP reporter gene under the control of an IFN-stimulated response element (ISRE) containing MxA promoter.; format: functional; settings: 30 µM
[7] = target: T4, Tyrosyl-tRNA synthetase, putative (Trypanosoma cruzi (strain CL Brener)) (UniProt Q4DSP6); assay: Trypanosoma cruzi tyrosyl tRNA synthetase (TcYRS) _High Tyrosine SOP; format: functional; settings: 30 µM; further: in the data most compounds retested in dose-response had high values
T4 sequence (whole entry): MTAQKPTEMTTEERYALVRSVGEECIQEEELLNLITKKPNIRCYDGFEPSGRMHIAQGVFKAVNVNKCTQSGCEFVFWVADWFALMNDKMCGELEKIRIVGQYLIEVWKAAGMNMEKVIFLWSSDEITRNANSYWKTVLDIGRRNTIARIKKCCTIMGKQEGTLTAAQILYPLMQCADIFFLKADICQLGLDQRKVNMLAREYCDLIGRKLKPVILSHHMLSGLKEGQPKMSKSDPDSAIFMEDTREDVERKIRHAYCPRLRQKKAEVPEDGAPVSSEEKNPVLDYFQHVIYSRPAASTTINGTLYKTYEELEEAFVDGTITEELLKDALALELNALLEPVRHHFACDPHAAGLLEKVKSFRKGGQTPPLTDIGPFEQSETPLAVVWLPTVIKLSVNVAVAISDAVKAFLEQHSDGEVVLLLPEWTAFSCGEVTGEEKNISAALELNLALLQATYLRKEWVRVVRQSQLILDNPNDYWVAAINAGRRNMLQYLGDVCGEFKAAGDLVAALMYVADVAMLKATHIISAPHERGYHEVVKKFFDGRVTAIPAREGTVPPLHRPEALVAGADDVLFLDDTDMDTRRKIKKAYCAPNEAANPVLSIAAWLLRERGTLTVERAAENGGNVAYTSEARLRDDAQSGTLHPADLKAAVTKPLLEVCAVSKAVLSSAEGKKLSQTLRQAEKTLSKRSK

[8] = target: T4, Tyrosyl-tRNA synthetase, putative (Trypanosoma cruzi (strain CL Brener)); assay: Trypanosoma cruzi tyrosyl tRNA synthetase (TcYRS) SOP; format: functional; settings: 30 µM
[9] = target: Chromo domain-containing protein 1 (Saccharomyces cerevisiae (strain ATCC 204508 / S288c) (Baker's yeast)) (UniProt P32657); assay: ScCHD-1 Enzyme Inhibition Assay; format: functional; settings: 30 µM; further: in the data most compounds retested in dose-response had high values
Sequence of Chromo domain-containing protein 1 (Saccharomyces cerevisiae (strain ATCC 204508 / S288c) (Baker's yeast)) (P32657 whole entry, the tested form may be a part): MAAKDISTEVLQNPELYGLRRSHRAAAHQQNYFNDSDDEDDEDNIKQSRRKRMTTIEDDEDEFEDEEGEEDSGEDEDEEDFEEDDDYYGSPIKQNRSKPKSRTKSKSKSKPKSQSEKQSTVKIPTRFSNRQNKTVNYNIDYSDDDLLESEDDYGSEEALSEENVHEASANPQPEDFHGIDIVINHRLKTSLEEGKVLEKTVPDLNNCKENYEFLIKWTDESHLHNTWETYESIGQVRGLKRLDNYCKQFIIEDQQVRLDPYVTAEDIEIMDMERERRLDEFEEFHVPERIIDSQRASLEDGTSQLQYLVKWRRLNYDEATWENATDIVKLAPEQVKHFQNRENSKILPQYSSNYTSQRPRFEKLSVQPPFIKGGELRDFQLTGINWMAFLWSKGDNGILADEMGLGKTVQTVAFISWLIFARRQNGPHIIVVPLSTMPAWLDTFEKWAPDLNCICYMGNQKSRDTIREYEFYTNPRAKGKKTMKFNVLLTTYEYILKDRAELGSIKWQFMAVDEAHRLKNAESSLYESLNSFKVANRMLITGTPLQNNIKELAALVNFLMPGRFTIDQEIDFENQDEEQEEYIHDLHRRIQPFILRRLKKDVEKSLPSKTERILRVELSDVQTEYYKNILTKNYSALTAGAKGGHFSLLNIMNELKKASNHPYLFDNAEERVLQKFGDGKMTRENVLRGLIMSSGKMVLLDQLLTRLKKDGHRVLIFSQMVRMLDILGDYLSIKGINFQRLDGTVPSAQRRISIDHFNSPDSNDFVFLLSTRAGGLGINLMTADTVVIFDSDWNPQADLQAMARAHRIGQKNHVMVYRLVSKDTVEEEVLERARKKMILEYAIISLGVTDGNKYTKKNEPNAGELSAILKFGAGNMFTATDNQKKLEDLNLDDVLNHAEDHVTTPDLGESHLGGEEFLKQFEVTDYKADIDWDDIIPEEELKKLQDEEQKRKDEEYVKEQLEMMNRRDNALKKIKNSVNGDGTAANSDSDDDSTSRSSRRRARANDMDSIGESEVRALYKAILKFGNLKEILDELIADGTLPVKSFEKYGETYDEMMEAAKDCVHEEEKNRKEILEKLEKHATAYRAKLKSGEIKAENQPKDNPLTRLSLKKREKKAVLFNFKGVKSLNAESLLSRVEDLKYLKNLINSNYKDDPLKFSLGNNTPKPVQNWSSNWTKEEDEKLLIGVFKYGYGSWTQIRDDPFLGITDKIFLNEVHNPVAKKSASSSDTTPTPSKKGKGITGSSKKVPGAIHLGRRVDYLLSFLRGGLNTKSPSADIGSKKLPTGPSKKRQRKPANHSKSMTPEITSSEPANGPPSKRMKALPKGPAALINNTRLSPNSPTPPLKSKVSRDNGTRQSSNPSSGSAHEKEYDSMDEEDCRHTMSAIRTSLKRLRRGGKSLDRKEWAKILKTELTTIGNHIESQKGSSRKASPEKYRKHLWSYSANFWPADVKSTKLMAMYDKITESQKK

Sequence of Protein translocase subunit SecA (Escherichia coli (strain K12)) (P10408 whole entry): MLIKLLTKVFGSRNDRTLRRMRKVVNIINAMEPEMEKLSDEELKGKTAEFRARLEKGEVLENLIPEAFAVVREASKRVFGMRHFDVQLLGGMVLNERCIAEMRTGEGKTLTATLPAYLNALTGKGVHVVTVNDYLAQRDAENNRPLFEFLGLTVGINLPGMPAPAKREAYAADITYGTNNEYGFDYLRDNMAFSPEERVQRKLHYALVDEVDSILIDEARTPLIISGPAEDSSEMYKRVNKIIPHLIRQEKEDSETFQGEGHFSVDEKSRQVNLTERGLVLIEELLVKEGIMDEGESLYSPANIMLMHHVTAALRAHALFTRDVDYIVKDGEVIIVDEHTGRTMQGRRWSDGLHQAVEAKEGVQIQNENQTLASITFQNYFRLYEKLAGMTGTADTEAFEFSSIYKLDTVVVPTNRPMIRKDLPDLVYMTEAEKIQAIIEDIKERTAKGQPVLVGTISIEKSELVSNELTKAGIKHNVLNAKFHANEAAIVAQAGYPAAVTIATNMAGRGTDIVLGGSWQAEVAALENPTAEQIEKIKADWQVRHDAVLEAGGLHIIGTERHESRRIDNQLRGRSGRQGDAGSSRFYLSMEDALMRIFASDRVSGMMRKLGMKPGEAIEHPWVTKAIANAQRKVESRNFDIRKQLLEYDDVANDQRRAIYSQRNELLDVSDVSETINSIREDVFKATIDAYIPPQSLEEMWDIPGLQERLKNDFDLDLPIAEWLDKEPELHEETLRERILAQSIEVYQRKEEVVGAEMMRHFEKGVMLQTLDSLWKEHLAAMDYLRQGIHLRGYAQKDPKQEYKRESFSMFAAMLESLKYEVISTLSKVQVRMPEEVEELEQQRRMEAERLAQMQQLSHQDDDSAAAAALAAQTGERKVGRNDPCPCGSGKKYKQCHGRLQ

SMILES	Percent Effect [1]	Percent Effect [2]	Percent Effect [3]	Percent Effect [4]	Percent Effect (Trypanosoma cruzi)	Percent Effect [5]	Percent Effect [6]	Percent Effect (Homo sapiens)	Percent Effect [7]	Percent Effect [8]	Percent Effect [9]
CCn1nc(C)c2nnn(CC(=O)Nc3cccc(Cl)c3)c(=O)c21	-4.67%	-6.67%	1.25%	3.3%	4.13%	-5.11%	12.9%	-22.7%	6.35%	7.69%	-7%
COc1cccc(C2CCCN2C(=O)c2cc3c([nH]c2=O)CCC3)c1 (configuration not stated)	-1.17%	5.41%	0.0672%	-4.05%	1.17%	25%	16%	5.64%	7.92%	6.1%	-6.8%
COCC1Cn2nnc(-c3cnn(C)c3)c2CN1Cc1ccco1 (configuration not stated)	-2.03%	2.7%	-7.24%	5.87%	1.37%	23.8%	9.72%	-17.4%	11.9%	15.8%	-5.92%
CC(C)NC(=O)c1nnn(-c2cccc(C(F)(F)F)c2)c1C1CC1	-3.01%	15.3%	-3.96%	15.4%	5.73%	15.4%	22.8%	11.4%	4.21%	12.8%	77.3%
CN(C)CCN(Cc1ccc(Cl)cc1)C(=O)c1cc[nH]n1	-2.91%	20.8%	3.16%	18.6%	2.23%	3.53%	17.9%	3.16%	7.37%	17.9%	-5.67%
c1cncc(OCC2CN(Cc3ccco3)Cc3nccn3C2)c1 (configuration not stated)	-1.62%	21.9%	-8.03%	11.2%	4.17%	0%	16%	6.3%	10.4%	23.5%	-9.31%
Cc1cc(N2CCC(N(C)C(=O)c3ccccc3)CC2)nc(C)n1	-2.59%	19.2%	2.37%	4.5%	5.09%	10.4%	11.4%	29.3%	7.53%	17.5%	-8.12%
CCn1cc(NC(=O)NCC(O)COc2cccc(F)c2)cn1 (configuration not stated)	2.07%	13.2%	-3.12%	0.363%	-7.14%	1.92%	6.68%	13.5%	2.45%	17.1%	-8.89%
O=C(CCNCC(F)(F)F)N1CCC(Nc2cccnn2)CC1	2.07%	28.9%	4.48%	-13.6%	5.13%	4.68%	8.88%	12.2%	4.43%	23.5%	-14.7%
Cc1cccc(C(=O)NCCCN2CCN(c3ccccc3)CC2)c1	-2.4%	10.4%	-2.04%	-11.3%	-7%	5.81%	12.7%	13.6%	1.06%	8.97%	-9.93%
Cc1cc(C[S+]([O-])CC(=O)NCC(C)C)no1 (configuration not stated)	-4.4%	18.2%	6.46%	-1.61%	-2.06%	-2.49%	0.676%	-13.6%	7.77%	12.2%	-5.33%
Cc1cnn(CCNCc2csc(C)n2)c1	-1.46%	-5.33%	-1.53%	-3.7%	-0.876%	-2.6%	7.5%	1.61%	3.83%	6.17%	0.841%
Fc1ccc(OCCCN2CCOC(Cn3cncn3)C2)cc1 (configuration not stated)	-1.31%	-3.8%	6.98%	5.51%	3.79%	-3.23%	3.43%	2.48%	0%	2.53%	-15.5%
CNc1cc2c(nn1)CCN(C(=O)c1cc(F)cc(F)c1)C2	-4.7%	10.4%	2.19%	3.45%	2.84%	-3.16%	6.06%	3.72%	6.67%	9.41%	-21.1%
Cc1ccsc1CN(CCN(C)C)Cc1ccccn1	-5.5%	4.17%	-16.2%	21.2%	5.15%	18.5%	11.1%	-4.45%	7.37%	15.4%	-9.23%
Cc1ccc(NC(=O)NC(C)C(=O)N2CCS(=O)(=O)CC2)cc1 (configuration not stated)	-3.85%	5.41%	2.74%	5.55%	-1.74%	-11.9%	12.4%	11.4%	-0.529%	12.2%	-2.08%
CCC(=O)Nc1ccc(C(C)NC(=O)COCCOC)cc1 (configuration not stated)	0.243%	15.8%	-1.87%	-5.07%	1.46%	-3.55%	15.1%	23.5%	4.25%	15.6%	-5.61%
CC(=O)N1CC[C@H]2OCC[C@@]2(C(=O)NCc2ccco2)C1	-5.68%	5.33%	-0.449%	12.6%	-2.12%	-44.3%	11.3%	-5.97%	4.17%	5%	-6.83%
COc1nn(C)c2c1CCCN(C(=O)c1ccccc1)C2	-4.93%	2.7%	-0.442%	-2.98%	-1.76%	-1.25%	-1.27%	3.41%	4.95%	1.22%	-2.72%
CC(NC(=O)NCC1(c2ccc(F)cc2)CCC1)c1nncn1C (configuration not stated)	-5.85%	15.8%	2.85%	8.69%	-3.83%	0%	2.62%	7.23%	6.4%	23.5%	2.89%
CC(C)(C)N1CC(C(=O)N2CCN(CCc3ccccc3)CC2)CC1=O (configuration not stated)	-1.55%	5.33%	-2.2%	1.39%	-3.6%	1.56%	17.1%	32.1%	4.92%	11.1%	-6.21%
CS(=O)(=O)NCCCNC(=O)c1cccc(-n2cccc2)c1	-5.41%	15.8%	0.491%	-5%	2.04%	1.18%	15.8%	1.58%	1.06%	13%	-6.62%
